Records with an inconclusive call do not appear. Active and inactive are the calls of the source. Rule for the calls, unless noted: active = hit-call score of the fitted dose curve at least 0.9, where 1 is the maximum; inactive = score below 0.9.
Legend:
[1] = ATG_NFI_CIS: Attagene CIS-FACTORIAL HepG2 Assay for human Nuclear Factor I (NFI) (AID 2282989); conditions: HepG2 cis-regulatory reporter, NFI response element transcription; actives raise or lower the signal
Summary of the method: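 HepG2, transient MRTU, 24 h exposure; RNA→cDNA→PCR→FAM label→HpaI→CE fluorescence. Bidirectional fit, DMSO = baseline.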

[2] = molecular target: Myc proto-oncogene protein (Homo sapiens) (UniProt P01106); experiment: ATG_Myc_CIS: Attagene CIS-FACTORIAL HepG2 Assay for human Myelocytomatosis (Myc) Proto-Oncogene Transcription Factor (AID 2282990); conditions: HepG2, Attagene cis-reporter transcription factor activity; actives raise or lower the signal
Myc proto-oncogene protein (Homo sapiens), sequence (P01106 whole entry, looked up): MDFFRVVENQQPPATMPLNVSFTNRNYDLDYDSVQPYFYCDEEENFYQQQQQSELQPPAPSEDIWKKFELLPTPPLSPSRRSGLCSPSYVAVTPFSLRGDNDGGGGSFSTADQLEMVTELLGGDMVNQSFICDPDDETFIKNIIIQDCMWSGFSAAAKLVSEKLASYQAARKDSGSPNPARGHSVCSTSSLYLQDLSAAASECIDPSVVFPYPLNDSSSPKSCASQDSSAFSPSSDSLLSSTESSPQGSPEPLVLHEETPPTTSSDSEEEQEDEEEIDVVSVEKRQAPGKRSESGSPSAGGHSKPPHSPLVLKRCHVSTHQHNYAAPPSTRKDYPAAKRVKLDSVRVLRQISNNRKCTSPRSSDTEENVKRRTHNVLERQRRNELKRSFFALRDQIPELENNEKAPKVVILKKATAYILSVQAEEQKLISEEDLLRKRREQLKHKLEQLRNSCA
Summary of the method: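 Multiplexed cis-reporter transcription in HepG2 cells after 24 h chemical treatment. Reporter mRNA measured by RT-PCR and capillary electrophoresis fluorescence; activity fitted bidirectionally against DMSO control.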

[3] = ATG_NRF2_ARE_CIS: Attagene CIS-FACTORIAL HepG2 Assay for human Nuclear Factor Erythroid 2 Related Factor 2 (NFR2) response to Antioxidant Response Elements (ARE) (AID 2282992); conditions: HepG2 Attagene ARE/NRF2 reporter, transcription factor activity; actives raise or lower the signal
Summary of the method: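 Using transiently transfected HepG2 cells exposed for 24 h, reporter mRNA levels were determined by RT-PCR with fluorescent primer extension and capillary electrophoresis, analysed for gain or loss of signal against DMSO.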

[4] = ATG_Oct_MLP_CIS: Attagene CIS-FACTORIAL HepG2 Assay for human Octamer-Binding Transcription Factor (Oct) (AID 2282993); conditions: HepG2 Attagene cis-factorial Oct reporter, mRNA; actives raise or lower the signal
Summary of the method: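 Multiplexed cis-reporter assay in human liver HepG2 cells, 24 h incubation. Reporter RNA amplified and labelled, then resolved by capillary electrophoresis; DMSO serves as negative control and baseline.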

[5] = molecular target: human Peroxisome Proliferator-activated Receptor alpha (PPARa), PPARA (gene 5465) (UniProt Q07869); experiment: ATG_PPARa_TRANS: Attagene TRANS-FACTORIAL HepG2 Assay for human Peroxisome Proliferator-activated Receptor alpha (PPARa) (AID 2283001; active = hit-call score of the fitted dose curve at least 0.9, where 1 is the maximum)
human Peroxisome Proliferator-activated Receptor alpha (PPARa), PPARA (gene 5465), sequence (Q07869 whole entry, looked up): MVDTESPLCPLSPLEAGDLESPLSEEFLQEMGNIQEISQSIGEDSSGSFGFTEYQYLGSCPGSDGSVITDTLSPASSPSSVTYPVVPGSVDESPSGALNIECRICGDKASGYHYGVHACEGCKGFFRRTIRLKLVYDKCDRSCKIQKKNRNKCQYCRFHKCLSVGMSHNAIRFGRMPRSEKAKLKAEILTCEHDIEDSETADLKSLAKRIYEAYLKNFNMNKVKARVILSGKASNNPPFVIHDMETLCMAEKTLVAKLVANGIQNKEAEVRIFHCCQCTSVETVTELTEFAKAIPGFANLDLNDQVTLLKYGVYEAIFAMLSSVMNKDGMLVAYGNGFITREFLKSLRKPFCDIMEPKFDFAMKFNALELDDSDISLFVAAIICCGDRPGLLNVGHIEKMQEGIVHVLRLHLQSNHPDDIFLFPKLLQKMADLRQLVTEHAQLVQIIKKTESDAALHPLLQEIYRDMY
Summary of the method: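 Cells (HepG2) are transfected with multiple reporter transcription units, exposed to chemical for 24 h, then total RNA is reverse-transcribed and amplified. Labelled products are quantified by capillary electrophoresis; induction is referenced to DMSO.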

[6] = molecular target: human Retinoic Acid Receptor beta (RARb), RARB (gene 5915) (UniProt P10826); experiment: ATG_RARb_TRANS: Attagene TRANS-FACTORIAL HepG2 Assay for human Retinoic Acid Receptor beta (AID 2283004; active = hit-call score of the fitted dose curve at least 0.9, where 1 is the maximum)
human Retinoic Acid Receptor beta (RARb), RARB (gene 5915), sequence (P10826 whole entry, looked up, the tested form may be a part): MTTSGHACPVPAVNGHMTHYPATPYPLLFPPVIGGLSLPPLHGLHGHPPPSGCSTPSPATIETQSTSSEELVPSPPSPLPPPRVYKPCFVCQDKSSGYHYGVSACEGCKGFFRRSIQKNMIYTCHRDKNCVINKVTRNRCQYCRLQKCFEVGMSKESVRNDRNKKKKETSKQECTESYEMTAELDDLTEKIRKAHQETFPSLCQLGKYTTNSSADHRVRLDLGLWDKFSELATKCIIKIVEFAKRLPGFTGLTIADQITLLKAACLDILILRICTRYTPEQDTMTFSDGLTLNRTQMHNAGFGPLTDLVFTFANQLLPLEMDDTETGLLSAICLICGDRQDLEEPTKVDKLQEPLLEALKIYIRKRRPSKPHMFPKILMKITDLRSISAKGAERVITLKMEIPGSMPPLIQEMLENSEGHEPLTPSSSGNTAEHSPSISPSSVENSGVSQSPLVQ
Summary of the method: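 Readout is reporter mRNA induction: RNA reverse-transcribed, PCR-amplified, FAM-labelled, HpaI-cut and resolved by capillary electrophoresis. Transiently transfected HepG2 cells carrying exogenous NR–Gal4 chimeras were dosed for 24 h; activity fitted upward relative to DMSO.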

[7] = molecular target: Retinoic acid receptor alpha (Homo sapiens) (UniProt P10276); experiment: ATG_RARa_TRANS: Attagene TRANS-FACTORIAL HepG2 Assay for human Retinoic Acid Receptor alpha (RARa) (AID 2283005; active = hit-call score of the fitted dose curve at least 0.9, where 1 is the maximum;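 for AC50: potency for increased reporter signal meaning RARa activation over DMSO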)
Retinoic acid receptor alpha (Homo sapiens), sequence (P10276 whole entry, looked up, the tested form may be a part): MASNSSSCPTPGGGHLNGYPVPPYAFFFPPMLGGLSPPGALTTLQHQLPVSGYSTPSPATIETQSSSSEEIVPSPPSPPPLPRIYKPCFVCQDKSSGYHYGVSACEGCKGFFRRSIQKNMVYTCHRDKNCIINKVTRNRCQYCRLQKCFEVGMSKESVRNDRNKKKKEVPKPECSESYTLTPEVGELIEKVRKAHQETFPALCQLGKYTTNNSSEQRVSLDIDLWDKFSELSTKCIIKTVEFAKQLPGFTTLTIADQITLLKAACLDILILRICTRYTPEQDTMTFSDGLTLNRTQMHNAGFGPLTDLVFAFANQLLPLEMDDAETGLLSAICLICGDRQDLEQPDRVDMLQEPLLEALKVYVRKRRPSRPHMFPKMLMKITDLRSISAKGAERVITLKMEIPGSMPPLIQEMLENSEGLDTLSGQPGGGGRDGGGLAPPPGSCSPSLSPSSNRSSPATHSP
Summary of the method: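 HepG2 cells transiently transfected with multiple reporter units expressing chimeric RARα-GAL4 fusion, with GAL4-UAS-driven reporters. After 24 h compound exposure, reporter mRNA induction quantified by RT-PCR and capillary electrophoresis with fluorescent labeling; gain-of-signal fitted relative to DMSO control.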

[8] = molecular target: Peroxisome proliferator-activated receptor gamma (Homo sapiens) (UniProt P37231); experiment: ATG_PPARg_TRANS: Attagene TRANS-FACTORIAL HepG2 Assay for human Peroxisome Proliferator-activated Receptor-gamma (PPARg) (AID 2283007; active = hit-call score of the fitted dose curve at least 0.9, where 1 is the maximum)
Peroxisome proliferator-activated receptor gamma (Homo sapiens), sequence (P37231 whole entry, looked up, the tested form may be a part): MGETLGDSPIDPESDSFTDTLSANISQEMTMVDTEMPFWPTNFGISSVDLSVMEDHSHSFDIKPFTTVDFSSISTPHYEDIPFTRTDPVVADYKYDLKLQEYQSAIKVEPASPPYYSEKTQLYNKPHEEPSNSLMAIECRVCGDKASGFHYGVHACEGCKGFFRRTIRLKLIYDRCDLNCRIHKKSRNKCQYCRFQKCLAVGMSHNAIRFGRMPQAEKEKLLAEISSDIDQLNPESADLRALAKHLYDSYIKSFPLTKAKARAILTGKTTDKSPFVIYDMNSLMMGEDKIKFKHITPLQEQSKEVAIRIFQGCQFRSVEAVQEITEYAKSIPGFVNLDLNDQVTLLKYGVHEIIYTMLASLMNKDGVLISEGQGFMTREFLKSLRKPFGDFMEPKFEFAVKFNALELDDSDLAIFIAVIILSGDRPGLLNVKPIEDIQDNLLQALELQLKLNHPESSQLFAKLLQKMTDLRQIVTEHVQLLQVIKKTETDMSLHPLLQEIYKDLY
Summary of the method: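 Chimeric NR-Gal4 transactivation is measured in transiently transfected HepG2 cells by reporter mRNA induction at 24 h. Detection uses RT-PCR with fluorescent labelling and capillary electrophoresis; DMSO defines baseline.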

[9] = molecular target: Nuclear receptor subfamily 1 group I member 2 (Homo sapiens) (UniProt O75469); experiment: ATG_PXR_TRANS: Attagene TRANS-FACTORIAL HepG2 Assay for human Pregnane X Receptor (PXR) (AID 2283008; active = hit-call score of the fitted dose curve at least 0.9, where 1 is the maximum)
Nuclear receptor subfamily 1 group I member 2 (Homo sapiens), sequence (O75469 whole entry, looked up, the tested form may be a part): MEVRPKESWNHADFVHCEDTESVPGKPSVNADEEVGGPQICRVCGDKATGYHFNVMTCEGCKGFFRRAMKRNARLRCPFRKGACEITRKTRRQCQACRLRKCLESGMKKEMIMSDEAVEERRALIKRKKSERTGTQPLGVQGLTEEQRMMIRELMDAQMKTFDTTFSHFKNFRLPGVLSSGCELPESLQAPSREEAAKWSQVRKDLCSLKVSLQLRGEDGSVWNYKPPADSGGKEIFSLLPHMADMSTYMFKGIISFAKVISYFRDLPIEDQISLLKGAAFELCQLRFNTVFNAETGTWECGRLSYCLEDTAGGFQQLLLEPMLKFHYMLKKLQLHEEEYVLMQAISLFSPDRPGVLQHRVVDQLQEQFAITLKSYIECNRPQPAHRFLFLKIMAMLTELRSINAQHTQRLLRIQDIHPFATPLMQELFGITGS
Summary of the method: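 Multiplexed TRANS reporter panel in HepG2; this component tracks PXR-Gal4-driven reporter mRNA after 24 h dosing, measured by RT-PCR with capillary electrophoresis fluorescence, fitted against DMSO.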

[10] = molecular target: human Retinoic Acid Receptor gamma (RARg), RARG (gene 5916) (UniProt P13631); experiment: ATG_RARg_TRANS: Attagene TRANS-FACTORIAL HepG2 Assay for human Retinoic Acid Receptor gamma (RARg) (AID 2283009; active = hit-call score of the fitted dose curve at least 0.9, where 1 is the maximum;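 for AC50: AC50 is for reporter induction above DMSO meaning RARg activation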)
human Retinoic Acid Receptor gamma (RARg), RARG (gene 5916), sequence (P13631 whole entry, looked up, the tested form may be a part): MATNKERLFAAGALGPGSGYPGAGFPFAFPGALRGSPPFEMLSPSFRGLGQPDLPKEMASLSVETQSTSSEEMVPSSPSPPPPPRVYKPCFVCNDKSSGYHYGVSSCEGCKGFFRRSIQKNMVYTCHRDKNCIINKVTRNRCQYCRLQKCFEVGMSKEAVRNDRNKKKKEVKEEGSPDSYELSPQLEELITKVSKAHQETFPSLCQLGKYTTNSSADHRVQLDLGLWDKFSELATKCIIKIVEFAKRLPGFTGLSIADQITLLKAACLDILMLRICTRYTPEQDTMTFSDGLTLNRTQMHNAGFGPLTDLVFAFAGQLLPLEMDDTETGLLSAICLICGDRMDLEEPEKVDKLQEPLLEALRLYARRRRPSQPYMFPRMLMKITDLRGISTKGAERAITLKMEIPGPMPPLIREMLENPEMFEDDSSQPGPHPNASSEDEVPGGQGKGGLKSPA
Summary of the method: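 Transactivation of exogenous RARg-Gal4 fusion measured as reporter transcript induction after 24 h in transfected HepG2 cells. RNA reverse-transcribed, amplified, fluorescently labeled and resolved by capillary electrophoresis; increase relative to DMSO.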

[11] = molecular target: human Peroxisome Proliferator-activated Receptor delta (PPARd), PPARD (gene 5467) (UniProt Q03181); experiment: ATG_PPARd_TRANS: Attagene TRANS-FACTORIAL HepG2 Assay for human Peroxisome Proliferator-activated Receptor delta (PPARd) (AID 2283002; active = hit-call score of the fitted dose curve at least 0.9, where 1 is the maximum)
human Peroxisome Proliferator-activated Receptor delta (PPARd), PPARD (gene 5467), sequence (Q03181 whole entry, looked up, the tested form may be a part): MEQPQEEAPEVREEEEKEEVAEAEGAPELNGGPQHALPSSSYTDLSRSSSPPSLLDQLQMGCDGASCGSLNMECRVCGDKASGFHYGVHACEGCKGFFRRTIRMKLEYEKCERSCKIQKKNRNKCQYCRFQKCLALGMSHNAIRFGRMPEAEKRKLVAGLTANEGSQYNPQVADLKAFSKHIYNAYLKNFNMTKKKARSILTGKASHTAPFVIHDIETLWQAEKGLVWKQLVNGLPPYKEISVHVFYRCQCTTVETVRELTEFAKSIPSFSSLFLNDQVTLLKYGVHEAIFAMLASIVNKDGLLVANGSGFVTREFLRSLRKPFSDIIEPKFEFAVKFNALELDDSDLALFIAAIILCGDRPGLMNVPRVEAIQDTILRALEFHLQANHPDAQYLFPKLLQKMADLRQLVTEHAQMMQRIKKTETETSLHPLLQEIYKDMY
Summary of the method: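 Multiplexed trans-activation format: HepG2 liver cells expressing exogenous NR-Gal4 chimeras and GAL4-UAS reporters were exposed for 24 h. Reporter mRNA was detected by RT-PCR with capillary electrophoresis fluorescence; activity fitted as gain of signal relative to DMSO.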

[12] = molecular target: Cellular tumor antigen p53 (Homo sapiens) (UniProt P04637); experiment: ATG_p53_CIS: Attagene CIS-FACTORIAL HepG2 Assay for human p53 Transcription Factor (AID 2282994); conditions: HepG2 p53 cis-element reporter, Attagene mRNA; actives raise or lower the signal
Cellular tumor antigen p53 (Homo sapiens), sequence (P04637 whole entry, looked up, the tested form may be a part): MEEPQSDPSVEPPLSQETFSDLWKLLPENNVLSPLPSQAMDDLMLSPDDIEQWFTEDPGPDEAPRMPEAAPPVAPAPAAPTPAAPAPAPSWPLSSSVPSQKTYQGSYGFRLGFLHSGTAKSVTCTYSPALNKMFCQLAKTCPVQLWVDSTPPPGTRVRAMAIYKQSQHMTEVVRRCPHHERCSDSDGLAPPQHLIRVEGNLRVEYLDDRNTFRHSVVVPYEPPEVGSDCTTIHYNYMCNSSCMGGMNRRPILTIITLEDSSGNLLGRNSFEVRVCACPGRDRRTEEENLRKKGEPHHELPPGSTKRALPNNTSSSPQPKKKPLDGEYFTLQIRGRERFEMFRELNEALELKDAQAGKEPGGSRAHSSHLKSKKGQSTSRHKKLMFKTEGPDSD
Summary of the method: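 In HepG2 cells, reporter transcription units under cis-regulatory promoters were transiently introduced. Following 24 h treatment, RNA was processed to labelled, digested cDNA fragments read by capillary electrophoresis; fitting was bidirectional versus DMSO.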

[13] = molecular target: human RAR-related Orphan Receptor beta (RORb), RORB (gene 6096) (UniProt Q92753); experiment: ATG_RORb_TRANS: Attagene TRANS-FACTORIAL HepG2 Assay for human RAR-related Orphan Receptor beta (RORb) (AID 2283010; active = hit-call score of the fitted dose curve at least 0.9, where 1 is the maximum)
human RAR-related Orphan Receptor beta (RORb), RORB (gene 6096), sequence (Q92753 whole entry, looked up, the tested form may be a part): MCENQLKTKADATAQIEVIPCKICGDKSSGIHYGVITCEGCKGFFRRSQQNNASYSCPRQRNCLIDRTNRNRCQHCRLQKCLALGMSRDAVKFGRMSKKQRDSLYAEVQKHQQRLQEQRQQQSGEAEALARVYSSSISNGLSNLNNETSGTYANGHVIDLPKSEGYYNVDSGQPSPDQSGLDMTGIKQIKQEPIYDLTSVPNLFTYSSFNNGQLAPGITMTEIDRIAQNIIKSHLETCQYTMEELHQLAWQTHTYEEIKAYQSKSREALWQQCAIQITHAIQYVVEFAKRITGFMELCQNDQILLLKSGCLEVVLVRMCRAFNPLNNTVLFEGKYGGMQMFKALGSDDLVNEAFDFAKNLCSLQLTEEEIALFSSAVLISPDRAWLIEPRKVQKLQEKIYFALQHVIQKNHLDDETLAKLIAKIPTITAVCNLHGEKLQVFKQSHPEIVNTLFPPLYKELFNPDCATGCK
Summary of the method: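 Read-out is reporter mRNA induction, quantified by RT-PCR with fluorescent capillary electrophoresis, 24 h post-dose in transiently transfected HepG2 expressing exogenous NR-Gal4 chimera. Activity fitted upward versus DMSO.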

[14] = BSK_3C_TissueFactor: BioMAP Diversity Plus: 3C Assay for Tissue Factor Biomarker Activity (AID 2282997); conditions: BioMAP 3C HUVEC, tissue factor biomarker readout; actives raise or lower the signal
Summary of the method: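 HUVEC, 3C system, 24 h post-dose; Tissue Factor by ELISA; bidirectional fit vs DMSO baseline.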

[15] = BSK_3C_uPAR: BioMAP Diversity Plus: 3C Assay for Urokinase-type plasminogen activator receptor (uPAR) Biomarker Activity (AID 2282998); conditions: BioMAP 3C HUVEC, uPAR biomarker ELISA; actives raise or lower the signal
Summary of the method: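 Dose primary human umbilical vein endothelial cells, incubate 24 h, measure cell-surface uPAR by ELISA, then fit the signal in both directions against the DMSO negative control.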

[16] = BSK_3C_VCAM1: BioMAP Diversity Plus: 3C Assay for Vascular cell adhesion molecule 1 (VCAM1) Biomarker Activity (AID 2282999); conditions: BioMAP 3C HUVEC, VCAM1 ELISA, cytokine-stimulated; actives raise or lower the signal
Summary of the method: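 Vascular primary endothelium (human umbilical vein) was exposed to chemicals and assayed 24 h later. VCAM-1 levels came from ELISA, with DMSO serving as baseline for bidirectional fitting.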

[17] = BSK_4H_Eotaxin3: BioMAP Diversity Plus: 4H Assay for Eotaxin 3 Biomarker Activity (AID 2283000); conditions: primary human endothelial cells (HUVEC); actives raise or lower the signal
Summary of the method: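 Readout is Eotaxin-3 (CCL26) level by ELISA in primary human umbilical vein endothelial cells harvested 24 h after chemical exposure; activity fitted in both directions against DMSO control.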

[18] = read-out: Intercellular Adhesion Molecule 1 (ICAM1), ICAM1 (gene 3383); experiment: BSK_3C_ICAM1: BioMAP Diversity Plus: 3C Assay for Intercellular Adhesion Molecule 1 (ICAM1) Biomarker Activity (AID 2283003); conditions: primary human endothelial cells (HUVEC); actives raise or lower the signal
Summary of the method: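 ELISA readout of ICAM1 in human umbilical vein endothelial cells in the 3C system, taken 24 h post-dose. Gain or loss of signal versus DMSO was fitted in both directions, with SRB total-protein staining run in parallel.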

[19] = BSK_3C_Proliferation: Cell Proliferation Assessment in the BioMAP Diversity Plus: 3C Assay (AID 2283006); conditions: primary human endothelial cells (HUVEC);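 note: potency may reflect either rise or fall in cell number versus DMSO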
Summary of the method: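 Proliferation as total protein: sulforhodamine B (0.1%) stain of TCA-fixed subconfluent human umbilical vein endothelial cells, absorbance 560 nm, 48 h after dosing. Activity fitted in both directions against DMSO baseline.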

Measured: AC50

CCOC(=O)Cc1cccc2ccccc12
active: [8] 44.5 µM
inactive: [1] | [2] | [3] | [4] | [5] | [6] | [7] | [9] | [10]

CC(C)(C)C(=O)CCc1ccc(Cl)cc1
inactive: [1] | [2] | [3] | [11] | [8] | [9] | [10]

c1cc(C(c2ccc(OCC3CO3)cc2)C(c2ccc(OCC3CO3)cc2)c2ccc(OCC3CO3)cc2)ccc1OCC1CO1 (stereo not drawn)
active: [1] 22 µM | [3] 21.1 µM | [4] 25.6 µM
inactive: [2] | [11] | [7] | [8] | [9]

CC1(C)O[C@@H]2C[C@H]3[C@@H]4C[C@H](F)C5=CC(=O)C=C[C@]5(C)[C@@]4(F)[C@@H](O)C[C@]3(C)[C@]2(C(=O)CO)O1
inactive: [1] | [2] | [3] | [4] | [11] | [9]

[Cl][In]([Cl])[Cl]
active: [3] 17.6 µM
inactive: [1] | [2] | [4] | [12] | [11] | [7] | [9] | [10] | [13]

CC(CC=O)c1ccccc1 (stereo not drawn)
inactive: [1] | [2] | [4] | [12] | [11]
active: [3] 121 µM | [8] 56.2 µM | [9] 5.22 µM

C1CN(SSN2CCOCC2)CCO1
active: [3] 18.8 µM
inactive: [1] | [2] | [12] | [8] | [9]

c1ccc2c(c1)ccc1ncccc12
active: [2] 26.7 µM | [3] 148 µM | [14] 8 µM | [15] 13.4 µM | [17] 20 µM | [7] 13.4 µM | [19] 20 µM | [8] 67.1 µM | [10] 33.2 µM
not listed: [12]
inactive: all other assays above

Reference: PubChem BioAssay (EPA / NIEHS)
